Screening data as filed in PubChem BioAssay.
Spn DPM-DC inh – inhibitors of Streptococcus pneumoniae diphosphomevalonate decarboxylase; purified DPM-DC, PK/LDH coupled NADH fluorescence; calls only at 10 µM; hit rate 0.49% among 65,000; AID 556;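 active = the 320 compounds with the highest percent inhibition in the single-dose primary screen, excluding strongly autofluorescent ones, cut at about 32% in these data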;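 note: kinetic rate of NADH fluorescence loss reporting ADP formed by the decarboxylase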
Spn MK inh – blocks S. pneumoniae mevalonate kinase | AID 555 | inhibition, % at 10 µM | purified MK, PK/LDH-coupled NADH absorbance 340 nm | hit rate 0.48% among 65,000;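 active = ranked among the strongest by inhibition in the single 10 µM screen, a fixed top-ranked set picked for dose follow-up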
Fluor 339 460 – intrinsic fluorescence of library compounds, ex339/em460 – biochemical, MLSMR library, data from DPM-DC assay, artefact control, profiling panel; compound autofluorescence, ex339/em460 nm, NADH buffer; stronger effect = higher value; 1 = no-compound wells, NADH background; fluorescence fold increase at 10 µM; hit rate 5.5% among 65,000; AID 709;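 active = at 10 µM, mean starting fluorescence two-fold or more over control wells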;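 note: signal is the first read of a kinetic run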
NADH coupling – inhibition of NAD/NADH coupling enzymes, library profiling | coupled PK/LDH NADH assays, four targets | IC50, µM (titrated, usually from 10 µM) | hit rate 0.02% among 65,000 | AID 774;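 active = single-dose screening hits from any of four coupled enzyme assays that gave an IC50 when retested across doses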;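 note: the DPM-DC format reads NADH fluorescence rather than 340 nm absorbance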
Abs 340nm – absorbance at 340 nm; compound absorbance at 340 nm, fold over control; fold change at 10 µM; 65,000 tested, under 10 active;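 active = at 10 µM dose, initial 340 nm absorbance at least 2 fold that of control wells; inactive = change under 2 fold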;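 note: initial absorbance extrapolated from kinetic A340 decline of NADH oxidation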
PMK inhibit – blocks S. pneumoniae phosphomevalonate kinase | hit rate 0.49% among 65,000 | purified PMK, PK/LDH-coupled NADH absorbance 340 nm | inhibition, % at 10 µM;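 active = top-ranked compounds by inhibition in the single 10 µM screen, taking a fixed number of the strongest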
Hits are given with their value; - = inactive; . = not tested or not shown; + = active, no number; [ ] = dose if it differs, or a comment. Shown are actives, neighbours in structure and some others; about 6.3% of the full set was active somewhere.

SMILES | Spn DPM-DC inh | Spn MK inh | Fluor 339 460 | NADH coupling | Abs 340nm | PMK inhibit
Cc1noc(C)c1C(=O)Nc1nc(C23CC4CC(CC(C4)C2)C3)cs1 | - | - | - | - | - | -
Cc1cc(C)n(C2=NS(=O)(=O)c3ccccc32)n1 | - | - | - | - | - | -
CC(=O)Nc1ccc(S(=O)(=O)N(C)CC(=O)NC2=NCCS2)cc1 | - | - | - | - | - | -
CC1(C)CC(=O)c2cc(OCC(=O)N3CCN(c4ccccc4F)CC3)ccc2O1 | +[may fluoresce] | - | 2.6 | - | - | 26
CCOC(=O)C1=CN(C)C=C(C(=O)OCC)C1c1ccsc1 | . | - | 4.8 | - | - | -
COc1ccc(-c2noc(CN(C(=O)C(C)(C)C)C(C)C)n2)cc1 | - | - | - | - | - | -
COc1ccc(C2=CC(c3ccc(F)cc3)n3nnnc3N2)cc1 (configuration not stated) | - | - | - | - | - | -
N#Cc1c(N)nc(SCC(=O)NCCc2ccccc2)c(C#N)c1-c1cccs1 | . | - | 2.31 | - | - | -
Cn1c(SCCOc2cccc(Cl)c2)nnc1-c1ccncc1 | - | 90 | - | - | - | -
COCCN(CCOC)C(=O)c1cc2c(=O)n3ccccc3nc2s1 | . | - | 4.9 | - | - | -
CSc1c(C#N)c(N)c(C#N)c2c1COC(C)(C)C2 | . | - | 2.1 | - | - | -
COc1cc2cc(C(c3nnnn3Cc3ccc(F)cc3)N3CCCCCC3)c(=O)[nH]c2cc1OC (configuration not stated) | - | - | 2.1 | - | - | -
CCOC(=O)CCC(=O)Nc1ccccc1C(N)=O | - | - | - | - | - | -
CCC(C)(C)NC(=O)CN(C(=O)c1snc(C(N)=O)c1N)c1ccc2c(c1)OCO2 | - | - | - | - | - | -
CCCOc1ccc2oc(=O)c3c(c2c1)CCCN3C(=O)CN(C)Cc1ccccc1 | - | - | - | - | - | -
CC(=O)c1cccc(NC(=O)N2CCCC2C(=O)Nc2cc(C)ccc2C)c1 (configuration not stated) | - | - | - | - | - | -
Cc1cc(NC(=O)c2cc(-c3ccccn3)nc3ccccc23)no1 | - | - | - | - | - | -
CCOc1ccc2[nH]c(=O)c(CN(Cc3ccc(F)cc3)C(=O)c3ccco3)cc2c1 | - | - | - | - | - | -
Cc1cc(-c2nc3ncccc3o2)ccc1N | . | - | 3 | - | - | -
Cc1oc2ccccc2c1-c1cn2c(n1)SCC2 | . | - | 3.6 | - | - | -
CCn1c(=O)c2cc(C(=O)Nc3cc(C)on3)sc2c2ccccc21 | . | - | 2.2 | - | - | -
Cn1c(=O)c(C(=O)CN2CCCc3ccccc32)c(N)n(Cc2ccccc2)c1=O | - | - | - | - | - | -
CC(C)(C)NC(=O)NC(=O)COC(=O)c1ccco1 | - | - | - | - | - | -
Cn1c2ccccc2c2c(C(=O)NCCCN3CCCC3=O)cn(C3CCCCC3)c(=O)c21 | . | - | 2.46 | - | - | -
CCOc1ccc(C(=O)OCC(=O)NCc2ccco2)cc1OCC | - | - | - | - | - | -
SMILES | Spn DPM-DC inh | Spn MK inh | Fluor 339 460 | NADH coupling | Abs 340nm | PMK inhibit
COc1ccc(NC(=O)C2CC(=O)OC2(C)C)cc1 (configuration not stated) | . | - | 2.2 | - | - | -
O=C(C(c1ccccc1)c1ccccc1)N1CCN(Cc2ccccn2)CC1 | - | 52 | - | - | - | -
Cc1cc(C)n2cc(CSc3nnc(N)s3)nc2n1 | - | - | - | - | - | -
C=CCn1c(NC(=O)c2ccccc2Cl)c(C#N)c2nc3ccccc3nc21 | . | - | 3.8 | - | - | -
CC(C)C(c1nnnn1Cc1cccs1)N1CCN(c2ccccc2)CC1 (configuration not stated) | - | - | - | - | - | -
CCCn1c(Nc2nc3ccccc3n2C)nc2ccccc21 | - | - | 2.13 | - | - | -
COC(=O)Cn1c(=NC(=O)CSC(C)=O)sc2ccccc21 | + | - | - | - | - | -
COC(=O)c1[nH]c2ccc(C)cc2c1NC(=O)CCN1CCN(Cc2ccc3c(c2)OCO3)CC1 | - | - | 2.3 | - | - | -
COc1cc(C(=O)N(Cc2cc3ccccc3[nH]c2=O)CC2CCCO2)cc(OC)c1OC (configuration not stated) | - | - | - | - | - | -
COc1ccc(-c2nn3c(-c4ccco4)nnc3s2)cc1OC | + | - | - | - | - | -
COc1ccc(-c2nnc(NC(=O)c3ccc(S(=O)(=O)N4CCc5ccccc5C4)cc3)o2)cc1 | - | - | 3.1 | - | - | -
CCN(c1ccccc1)S(=O)(=O)c1ccc2[nH]cc(C(=O)N3CCOCC3)c(=O)c2c1 | . | - | 2.1 | - | - | -
COC(=O)c1cc2oc(C)cc2n1CC(=O)Nc1ccc(OC)c(OC)c1OC | - | - | - | - | - | -
COCCNC(=O)c1c(N)n(CCC2=CCCCC2)c2nc3ccccc3nc12 | . | - | 2.5 | - | - | -
O=C(NCCN1CCOCC1)c1cc2c(=O)n3ccccc3nc2n1Cc1ccccc1 | . | - | 3.9 | - | - | -
CCOC(=O)CNC(=O)CSc1nc2nc(C)c(Br)cc2[nH]1 | - | - | - | - | - | -
Cn1c2ccccc2c2c(C(=O)NCC3CCCO3)cn(C3CCCC3)c(=O)c21 (configuration not stated) | . | - | 2.12 | - | - | -
CCC(CCC(=O)Nc1ccn(-c2ccccc2)n1)C(=O)O (configuration not stated) | - | - | - | - | - | -
CCC(CC)C(=O)Nc1c2cnn(-c3ccccc3)c2nc(=O)n1-c1ccccc1 | - | - | 2.19 | - | - | -
Nc1nnc(-c2ccncc2)s1 | . | - | 3.9 | - | - | -
CCOc1ncccc1C(=O)Nc1ccc(-c2cn3ccsc3n2)cc1 | . | - | 2.1 | - | - | -
COc1ccc(S(=O)(=O)Nc2nnc(C)s2)cc1 | - | - | - | - | - | 30
O=C(c1n[nH]c(=O)c2ccccc12)N1CCN(C2c3ccccc3-c3ccccc32)CC1 | - | - | - | - | - | 29
CCN(CC)S(=O)(=O)c1ccc2c3c(cccc13)C(=O)N2 | . | - | 2.2 | - | - | -
Cc1ccc2c(C)[nH]c(=O)cc2c1 | - | - | - | - | - | -
SMILES | Spn DPM-DC inh | Spn MK inh | Fluor 339 460 | NADH coupling | Abs 340nm | PMK inhibit
O=C(c1coc2ccc(O)c(CN3CCOCC3)c12)C1CC1 | - | - | - | - | - | -
Cc1csc(NC(=O)c2cc3c(s2)-c2ccccc2OC3)n1 | . | - | 2.5 | - | - | -
Cc1c(NC(=O)C2CCN(S(=O)(=O)c3ccccc3)CC2)c(=O)n(-c2ccccc2)n1C | + | - | - | - | - | -
CCC(Sc1nc2cc(OC)c(OC)cc2c2nc(C)nn12)C(=O)NCc1ccco1 (configuration not stated) | - | - | - | - | - | -
Cc1nnc2sc(-c3cccc4ccccc34)nn12 | - | - | 2.2 | - | - | -
CS(=O)(=O)n1nc(C(=O)N2CCOCC2)nc1N | - | - | - | - | - | -
CC(C)NCC(O)Cn1c2c(c3ccccc31)CCc1c-2cnn1-c1ccccc1 (configuration not stated) | . | - | 3.9 | - | - | -
COc1cccc(C(=O)Nc2nnc(-c3ccc(Cl)cc3)o2)c1 | - | - | - | - | - | -
